Vc quorum ag = quorum light induction in luxS cqsA deficient V. cholerae; AID 588436; actives 0.16% (n = 350,000); activation, % at 18.7 µM; V. cholerae BH1578 lux reporter, luminescence, 6 h; in the data active = activation mostly above about 9.7%, no sharp cut-off
Mtb FBA inh = inhibitors of M. tuberculosis fructose-bisphosphate aldolase. P9WQA3. purified M. tuberculosis FBA, fluorescence read-out. actives 2.3% (n = 360,000). inhibition, % at 1 µM. AID 588726;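 note: 0% = vehicle and 100% = reference inhibitor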
Target sequence (P9WQA3 whole entry, looked up): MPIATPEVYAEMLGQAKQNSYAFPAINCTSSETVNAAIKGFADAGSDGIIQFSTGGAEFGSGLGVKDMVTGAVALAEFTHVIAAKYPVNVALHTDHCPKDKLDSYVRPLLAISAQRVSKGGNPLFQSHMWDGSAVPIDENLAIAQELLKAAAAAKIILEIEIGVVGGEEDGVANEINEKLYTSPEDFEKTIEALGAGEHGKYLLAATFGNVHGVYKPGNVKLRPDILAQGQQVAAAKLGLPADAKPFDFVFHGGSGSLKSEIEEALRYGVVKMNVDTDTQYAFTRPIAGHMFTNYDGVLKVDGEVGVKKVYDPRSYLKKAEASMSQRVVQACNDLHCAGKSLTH
GDH-TPI counter-1 = inhibits GDH-TPI coupling enzymes, artifact for Mtb FBA screen; GDH-TPI coupled enzyme counterscreen, NADH absorbance; inhibition, % at 4.8 µM; actives 1.2% (n = 360,000); AID 588335; in the data active = inhibition above about 30%;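 note: 0% = DMSO wells and 100% = wells lacking the enzyme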
CCHFV vOTU inh = blocks the CCHF virus ovarian tumor domain protease | CCHFV vOTU protease, Pep-AMC fluorescence | inhibition, % at 11.5 µM | actives 0.55% (n = 370,000); in the data active = inhibition above about 30%; note: 0% = vehicle wells with enzyme and 100% = no enzyme wells
Mtb FBA confirm = confirmation of M. tuberculosis fructose-bisphosphate aldolase inhibitors. shares compounds with Mtb FBA inh. purified M. tuberculosis FBA, fluorescence read-out. inhibition, % at 1 µM. actives 78% (n = 5,600);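 note: 0% = vehicle wells and 100% = reference inhibitor wells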
GDH-TPI counter-2 = counter-screen for M. tuberculosis FBA inhibitors: GDH-TPI coupled enzyme inhibition; AID 652141; shares compounds with Mtb FBA inh; inhibition, % at 1 µM; actives 81% (n = 5,600); GDH-TPI coupled enzyme counterscreen, fluorescence; in the data active = inhibition above about 10%
Starred values were filed as active, the others as inactive; i = inactive; . = no result shown; + = active, no number. This is a sample that favours compounds with a hit; in the whole collection about 3.9% have one here. Cut-off read from the data, not from the text of the source, unless noted: active = inhibition above about 27%; inactive = the rest.

SMILES | Vc quorum ag | Mtb FBA inh | GDH-TPI counter-1 | CCHFV vOTU inh | Mtb FBA confirm | GDH-TPI counter-2
CCC(NC(=O)c1ccccc1O)c1ccccc1 (stereo not drawn) | i | 43* | -1 | -15 | 168* | 120*
Cc1ccc(-c2nnc3c(C(F)(F)F)nc4ccccc4n23)cc1 | -1 | 60* | -1 | -5 | + | +
COc1ccc(CNc2nc3nc(C)c(Cl)c(C)n3n2)cc1 | -1 | 4 | 6 | -2 | . | .
CC(C)Oc1ccc(S(=O)(=O)N2CCCCC2)cc1NC(=O)CN1C(=O)NC(C)(c2ccccc2)C1=O (stereo not drawn) | -3 | -3 | 0 | 11 | . | .
CCCc1nnc(NC(=O)CCC(=O)Nc2ccc(F)cc2)s1 | i | 1 | 3 | -6 | . | .
CC(C)(O)C(=O)N=Nc1c(O)[nH]c2ccccc12 | 0 | -1 | 3 | -1 | . | .
O=S1(=O)CCN2C=C(Br)C=C(Br)C2=N1 | i | 29* | 30 | -22 | 133* | 105*
Nc1c(C(=O)OCC2CCCO2)c2nc3ccccc3nc2n1C1CCCC1 (stereo not drawn) | -3 | 49* | 10 | -97 | 82* | 58*
Cc1csc(NC(=O)C2(C)CCN2C(=O)C(C)C)c1C#N (stereo not drawn) | i | -1 | -2 | . | . | .
CC1=NN(c2cccc([N+](=O)[O-])c2)C(=O)C1 | -1 | -3 | 9 | 13 | . | .
O=C1c2cccc3cccc(c23)C(=O)N1c1ccccn1 | i | 51* | 9 | -22 | -16 | -16
COc1cccc(/C=C/C(=O)OCC(=O)c2ccc(S(=O)(=O)N3CCCCC3)cc2)c1OC | i | 0 | 6 | 10 | . | .
Cc1ccc(C(=O)NC2CCS(=O)(=O)C2)cc1S(=O)(=O)N1CCCCC1 (stereo not drawn) | . | -1 | 4 | 2 | . | .
CC(=O)Nc1ccc(N(C(=O)c2cnccn2)C(C(=O)NC2CCCCC2)c2ccc(F)cc2)cc1 (stereo not drawn) | -1 | 3 | 4 | 0 | . | .
Cc1cc(OC(C)C(=O)NCc2ccncc2)c2c3c(c(=O)oc2c1)CCCC3 (stereo not drawn) | -4 | 71* | 10 | -19 | 178* | 154*
COc1ccccc1-c1cc2ccccc2[nH]1 | 0 | 90* | 12 | -23 | 49* | 27*
Cc1ccc(CN2C(=O)c3ccccc3NC2c2ccccn2)cc1 (stereo not drawn) | 0 | 31* | -5 | -53 | 63* | 51*
O=C(O)CSc1nc(-c2ccccc2)c(-c2ccccc2)[nH]1 | 0 | 29* | -3 | 12 | 1 | 1
CC(C)(C)c1ccc(-c2nc(C#N)c(NCCCn3ccnc3)o2)cc1 | -1 | 40* | 11 | -32 | 108* | 103*
CC[C@]12c3[nH]c4ccccc4c3CCN1C(=O)C(CC(=O)NCCc1ccccn1)C[C@@H]2C(=O)N1CCN(C(=O)C2CC2)CC1 (stereo partly drawn) | 0 | 2 | 12 | 8 | . | .
O=C(O)C1C2C=CC(C2)C1C(=O)Nc1ccc2c(c1)OCCO2 (stereo not drawn) | i | -2 | -6 | . | . | .
CCc1ccc(Nc2ncc3c(n2)CC(C)(C)CC3=O)cc1 | 0 | 35* | 17 | -4 | + | 172*
Cc1ccn2cc(-c3cccc(NS(C)(=O)=O)c3)nc2c1 | 0 | 37* | 4 | -14 | 60* | 31*
CCOC(=O)N=Nc1c(O)n(CC(=O)OC)c2ccccc12 | -1 | -2 | 22 | 9 | . | .
CC(C)NC(=O)c1ccc(-c2cc(C(F)(F)F)ccc2Cl)o1 | -2 | 4 | 5 | 0 | . | .
SMILES | Vc quorum ag | Mtb FBA inh | GDH-TPI counter-1 | CCHFV vOTU inh | Mtb FBA confirm | GDH-TPI counter-2
COc1ccc2c(c1)C=C(CN1CCN(C(C)C)C(CCO)C1)CO2 (stereo not drawn) | -1 | . | . | -3 | . | .
CS(=O)(=O)Nc1ccccc1C(=O)NC1CC2CCC1C2 (stereo not drawn) | i | 37* | 4 | -14 | 65* | 49*
COc1cc(-c2ccc3cc(OC)c(OC)c(OC)c3c2)cc(OC)c1OC | -1 | 45* | 1 | 5 | 8 | 6
Cc1cccc(OCC(=O)NCc2ccncc2)c1C | . | 1 | 3 | 3 | . | .
O=[N+]([O-])c1ccc(N2CCCC2)c([N+](=O)[O-])c1 | 1 | 29* | 7 | -4 | 182* | 123*
O=C(O)CCCCCNS(=O)(=O)c1ccc2c3c(cccc13)C(=O)N2 | 1 | 40* | 10 | -79 | 90* | 67*
N#Cc1cc(Cl)c(NCC2CCCO2)cc1C#N (stereo not drawn) | 1 | 38* | 21 | -29 | 77* | 65*
Cc1nn(-c2ccccn2)c2nc(-c3cccs3)cc(C(=O)N3CCOCC3)c12 | 0 | 105* | 31* | -175 | 59* | 59*
CCO/C=C1/C(=O)N(c2ccccc2OC)C(=O)c2ccccc21 | 0 | 35* | 2 | 14 | 96* | 81*
COc1cccc(C(=O)N/N=c2/oc3ccccc3cc2C(N)=O)c1 | i | -3 | 19 | 11 | . | .
CCOCCCNC(=O)c1ccc2c(c1)ncn2C1CCCC1 | i | 6 | 5 | 10 | . | .
COc1cc(CC(=O)Nc2cccc(C(F)(F)F)c2)cc(OC)c1OC | 0 | 0 | 8 | -3 | . | .
Cc1csc2ncc(C(=O)NCc3ccco3)c(=O)n12 | -1 | 35* | 24 | -26 | 124* | 115*
COC(=O)CSc1nnc(SCc2ccccc2)s1 | i | 0 | 4 | -12 | . | .
COc1ccccc1-n1c(=O)[nH]c2c(C(N)=O)nc(C3CCCCC3)nc21 | 0 | 27* | 18 | -3 | + | +
CCN(CC)c1ccc2cc(-c3nc4ccccc4n3C)c(=O)oc2c1 | -1 | 40* | 15 | -34 | 7 | -4
CCNC(=O)c1c(NC(=O)c2cc(-c3cc(C)ccc3O)n[nH]2)sc2c1CCCC2 | -1 | 0 | 6 | -9 | . | .
CCOC(=O)c1[nH]c2ccc(OC)cc2c1NC(=O)CCN1CCCC(C)C1 (stereo not drawn) | i | 35* | 1 | -15 | + | +
Cc1cnc(NC(=O)Nc2ccccc2)c(C)n1 | -1 | 59* | 9 | -39 | -5 | -3
COc1ccccc1NC(=O)CSC(N)=O | i | 1 | -7 | 1 | . | .
CC(NCC(=O)Nc1ccccc1C(=O)NC1CC1)c1ccc(S(C)(=O)=O)cc1 (stereo not drawn) | 0 | 6 | -3 | 12 | . | .
O=C1CCC(C(=O)OCc2cc(=O)oc3ccc4ccccc4c23)=NN1 | i | 31* | 22 | -54 | 91* | 62*
Cc1sc2ncn(CC(=O)NCCCC(=O)N3CCC(C(N)=O)CC3)c(=O)c2c1C | 0 | -1 | -2 | 11 | . | .
COc1ccccc1C(=O)NC(=O)COC(=O)CNC(=O)c1ccc(Cl)c([N+](=O)[O-])c1 | i | -1 | -1 | -5 | . | .

Screening data (PubChem)
